Records with an inconclusive call do not appear. The source made the active and inactive calls. Unless noted, calls come from the whole dose curve; as a rule, active = well fitted curve in the direction sought with a large enough effect in the repeat runs; inconclusive = weak or mixed curves; inactive = no such curve, though single readings can be large; an effect the other way counts as inactive or inconclusive.

From PubChem BioAssay (Tox21) come the findings set out here.

A short description of experiment [1]: qHTS assay to identify small molecule antagonists of the estrogen related receptor (ERR) signaling pathway from Tox21 library - cell viability counter screen (AID 1224834). Note: nearly all actives have a fitted effect of over 30% in size. Note: potency is the fitted concentration of half-maximal effect. In a few lines:
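Cytotoxicity of test substances is gauged in the same ERR cells used for the antagonist screen, after 17.5 h of compound treatment at 37 C, by CellTiter-Fluor fluorescence measured after 30 min.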
Background: qHTS replaces the single test concentration by a dilution series.

For experiment [2], the target named is Luciferin 4-monooxygenase (Photinus pyralis) (UniProt P08659). As to the kind of experiment: qHTS assay to identify small molecule inhibitors of firefly luciferase (AID 1224835). Note: nearly all actives have a fitted effect of over 25% in size. Note: potency is the fitted concentration of half-maximal effect. The gist of the method: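 Quantitative HTS format; KM concentrations of both substrates. Purified P. pyralis FLuc activity quantified from luminescence images.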
Experiment [3] in a line: qHTS assay to identify small molecule agonists of the constitutive androstane receptor (CAR) signaling pathway - cell viability counter screen (AID 1224836). Note: nearly all actives have a fitted effect of over 45% in size. Note: potency is the fitted concentration of half-maximal effect. In a few lines: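 Viability read-out: CellTiter-Fluor fluorescence after 23 h compound exposure at 37 C/5% CO2 in double-stable HepG2-CYP2B6-hCAR cells, with PK11195 present at 0.75 uM final; compounds tested in 15-point titration.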

Experiment [4] can be described thus: qHTS assay to identify small molecule antagonists of the constitutive androstane receptor (CAR) signaling pathway - cell viability counter screen (AID 1224837). Note: nearly all actives have a fitted effect of over 45% in size. Note: potency is the fitted concentration of half-maximal effect. The gist of the method:
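Multiplexed cytotoxicity read-out for the CAR antagonist screen: double-stable HepG2-CYP2B6-hCAR cells co-treated with 50 nM CITCO (final) and compound over 15 concentrations, incubated 23 hr, then assessed by CellTiter-Fluor fluorescence.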

Experiment [5] in a line: qHTS assay to identify small molecule antagonists of the estrogen related receptor signaling pathway with the pleiotropic PPARgamma coactivator (PGC) from Tox21 10K library - cell viability counter screen (AID 1224840; active = well fitted cell-killing curve with a large enough effect in the repeat runs, not every such curve was filed as active; note: nearly all actives have a fitted effect of over 40% in size; note: potency is the fitted concentration of half-maximal effect). In a few lines: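 Step one, plate 2,000 PGC/ERR cells per well; step two, incubate 6 h at 37 C/5% CO2; step three, pin-transfer compounds; step four, incubate 17.5 h; step five, add CellTiter-Fluor and read fluorescence after 30 min.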

In experiment [6] the target is Nuclear receptor subfamily 1 group I member 3 (Homo sapiens) (UniProt Q14994). As to the kind of experiment: qHTS assay to identify small molecule antagonists of the constitutive androstane receptor (CAR) signaling pathway (AID 1224838). Note: nearly all actives have a fitted effect of over 40% in size. Note: potency is the fitted concentration of half-maximal effect. The gist of the method: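 Compounds were titrated across 15 concentrations onto HepG2 cells double-stably expressing hCAR and a CYP2B6-2.2kb reporter, together with 50 nM CITCO (final). After 24 h at 37 C, luciferase activity was measured by luminescence.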

The nature of experiment [7]: qHTS assay to identify small molecule antagonists of the estrogen related receptor signaling pathway with the pleiotropic PPARgamma coactivator (PGC) from Tox21 10K library (AID 1224841; call rule not given here; note: actives are mostly falling curves and most rising ones were filed inactive; nearly all actives have a fitted effect of over 50% in size; note: potency is the fitted concentration of half-maximal effect). The gist of the method:
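Antagonism in this quantitative HTS is taken from loss of luciferase signal in PGC/ERR cells. Cells (2,000/well) are treated with compounds in DMSO after a 6 h settling period and read by One-Glo luminescence after 18 h.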

Experiment [8] in a line: qHTS assay to identify small molecule agonists of the estrogen related receptor signaling pathway with the pleiotropic PPARgamma coactivator (PGC) from Tox21 10K library (AID 1224842). Note: nearly all actives have a fitted effect of over 15% in size. The gist of the method: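 PGC/ERR reporter cells (NTP line) were seeded 2,000 per well, rested 6 h at 37 C/5% CO2, then pin-dosed with compounds in DMSO for 18 h at 37 C; luciferase read by One-Glo luminescence after 30 min at room temperature.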

Experiment [9] concerns the target Nuclear receptor subfamily 1 group I member 3 (Homo sapiens) (UniProt Q14994). The experiment is described as follows: qHTS assay to identify small molecule agonists of the constitutive androstane receptor (CAR) signaling pathway (AID 1224839). Note: series mostly up to about 92 µM; nearly all actives have a fitted effect of over 15% in size. In a few lines:
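Luminescence read-out (ONE-Glo, 30 min, room temperature) from double-stable HepG2-CYP2B6-hCAR cells exposed 24 h to 15-point compound series in presence of 0.75 uM PK11195 final.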

Sequence of Nuclear receptor subfamily 1 group I member 3 (Homo sapiens) (Q14994 whole entry, looked up): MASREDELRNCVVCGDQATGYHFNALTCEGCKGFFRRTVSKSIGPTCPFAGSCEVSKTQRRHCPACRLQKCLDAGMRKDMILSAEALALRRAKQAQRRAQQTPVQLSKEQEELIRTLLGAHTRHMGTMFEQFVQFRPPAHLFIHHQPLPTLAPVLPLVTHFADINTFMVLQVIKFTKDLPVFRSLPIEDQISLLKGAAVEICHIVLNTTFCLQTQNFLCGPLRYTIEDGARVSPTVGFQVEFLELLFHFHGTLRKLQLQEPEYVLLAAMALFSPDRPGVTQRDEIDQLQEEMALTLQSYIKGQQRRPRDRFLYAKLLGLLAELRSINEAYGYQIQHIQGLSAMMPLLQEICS
Sequence of Luciferin 4-monooxygenase (Photinus pyralis) (P08659 whole entry, looked up): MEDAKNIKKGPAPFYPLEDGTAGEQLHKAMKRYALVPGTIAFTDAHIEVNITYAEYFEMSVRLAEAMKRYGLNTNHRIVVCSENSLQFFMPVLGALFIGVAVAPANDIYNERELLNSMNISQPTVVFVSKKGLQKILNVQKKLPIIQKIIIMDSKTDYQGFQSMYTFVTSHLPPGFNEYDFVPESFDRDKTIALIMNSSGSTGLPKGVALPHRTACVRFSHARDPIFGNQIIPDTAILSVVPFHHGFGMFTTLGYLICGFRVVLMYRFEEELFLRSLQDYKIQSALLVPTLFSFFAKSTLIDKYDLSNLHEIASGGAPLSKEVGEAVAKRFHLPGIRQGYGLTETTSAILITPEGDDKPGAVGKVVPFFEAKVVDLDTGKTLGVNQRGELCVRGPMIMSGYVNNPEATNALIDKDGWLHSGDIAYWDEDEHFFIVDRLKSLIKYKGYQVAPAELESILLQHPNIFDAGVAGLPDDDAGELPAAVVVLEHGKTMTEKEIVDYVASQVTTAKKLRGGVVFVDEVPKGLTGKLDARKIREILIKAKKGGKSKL

On to `O=CNNC=O`, for which the Potency result in [1], in experiment [2], in experiment [3], in experiment [4] and in experiment [5] was “inactive” in each case.
Consider `CC(=O)c1ccc[nH]1`, for which the Potency entry in experiment [1], in [2], in experiment [3], in [4] and in experiment [5] was “inactive” each time.
Consider `Cc1ccc(S(=O)(=O)NC(=O)NC2CCCCC2)cc1`, for which the Potency result in experiment [1], in experiment [2], in [3], in experiment [4] and in experiment [5] was “inactive” each time.
Regarding `CCCCCCCC/C=C\CCCCCCCC(=O)OCCO`, the Potency entry in experiment [1], in experiment [2], in [3], in experiment [4] and in experiment [5] was “inactive” in each case.
Take `CNc1c2c(nn1C)CCCC2`: the Potency entry in [1], in [2], in experiment [3], in experiment [4] and in experiment [5] was “inactive” each time.
In the case of `CN=C(N)NC(=O)Nc1c(C)cccc1C`, the Potency result in experiment [1], in experiment [2], in experiment [3], in experiment [4], in [6] and in [5] was “inactive” each time. The Potency result in experiment [7] and in experiment [8] was “inactive” each time.
`CCC(CO)(CO)CO`: the Potency entry in [1], in experiment [2], in [3], in [4] and in [5] was “inactive” in each case.
On to `COC1CCC=CO1` (stereo not given), for which the Potency entry in experiment [1], in experiment [2], in experiment [3], in experiment [4], in experiment [6] and in experiment [5] was “inactive” in each case. For the same molecule, the Potency result in experiment [7] and in experiment [8] was “inactive” in each case.
`CCCCCCCC/C=C/C(=O)O`: the Potency entry in [1], in experiment [2], in [3], in experiment [4] and in experiment [5] was “inactive” each time.
In the case of `O=C(O)CCS`, the Potency entry in experiment [1], in [2], in experiment [3], in experiment [4], in experiment [6] and in experiment [5] was “inactive” in each case. Besides, the Potency entry in experiment [7] and in experiment [8] was “inactive” each time.
Take `CC(CN(CCN(CC(C)OCCO)CC(C)OCCO)CC(C)OCCO)OCCO` (stereo not given): the Potency result in experiment [1], in experiment [2], in experiment [3], in experiment [4] and in experiment [5] was “inactive” throughout.
Turning to `Cc1c[nH]c2ccccc12`, the Potency entry in [1], in experiment [2], in experiment [3], in [4], in experiment [6] and in experiment [5] was “inactive” throughout. The Potency result in experiment [8] was “inactive”.
Consider `C1=CCC2CC=CC2C1` (stereo not given), for which the Potency result in [1], in experiment [2], in experiment [3], in experiment [4], in experiment [5] and in experiment [7] was “inactive” each time. The Potency entry in experiment [8] is “inactive”.
With `CC(=O)NNC(C)=O`, the Potency entry in experiment [1], in experiment [2], in experiment [3], in experiment [4], in experiment [5] and in experiment [7] was “inactive” each time. The Potency result in [8] is “inactive”.
With `Nc1nc(-c2ccc([N+](=O)[O-])cc2)cs1`, the Potency result in experiment [1], in experiment [2], in experiment [3], in [4] and in experiment [5] was “inactive” in each case.
On to `CCN(CC)C(=O)N1CCN(C)CC1`, for which the Potency entry in experiment [1], in experiment [2], in experiment [3], in [4], in experiment [5] and in experiment [8] was “inactive” in each case.
Take `CCCCCCCCCCCCCCCC(=O)OCC`: the Potency result in [1], in experiment [2], in experiment [3], in experiment [4] and in experiment [5] was “inactive” throughout.
For `CC(=O)OCCC(C)CC(C)(C)C` (stereo not given), the Potency result in [1], in experiment [2], in [3], in [4], in experiment [9] and in experiment [5] was “inactive” in each case. Moreover, the Potency entry in experiment [7] and in experiment [8] was “inactive” throughout.
Turning to `CC1=CC[C@@]23C[C@@H]1C(C)(C)[C@@H]2CC[C@H]3C`, the Potency entry in [1], in experiment [2], in experiment [3], in experiment [4], in [9] and in [5] was “inactive” each time.
As for `Cc1oc(=O)oc1COC(=O)[C@@H]1N2C(=O)[C@@H](NC(=O)[C@H](N)c3ccccc3)[C@H]2SC1(C)C`, the Potency result in [1], in experiment [2], in experiment [3], in experiment [4], in [5] and in experiment [7] was “inactive” in each case. Besides, the Potency result in experiment [8] was “inactive”.
With `O=C(O)c1cc(Cl)cc(Cl)c1O`, the Potency entry in experiment [1], in [2], in experiment [3], in [4], in experiment [5] and in experiment [7] was “inactive” in each case. Also, the Potency result in [8] was “inactive”.
With `CC1C(C)(C)C2=C(C(=O)CCC2)C1(C)C` (stereo not given), the Potency entry in [1], in experiment [2], in experiment [3], in experiment [4], in experiment [6] and in experiment [5] was “inactive” in each case. Further, the Potency entry in experiment [7] and in experiment [8] was “inactive” each time.
In the case of `C[C@@H]1C[C@H]2[C@@H]3CCC4=CC(=O)C=C[C@]4(C)[C@@]3(F)[C@@H](O)C[C@]2(C)[C@@]1(O)C(=O)COP(=O)(O)O`, the Potency entry in [1], in experiment [2], in experiment [3], in experiment [4] and in experiment [5] was “inactive” each time.
Take `CN1CCCN(C(c2ccccc2)c2ccc(Cl)cc2)CC1` (stereo not given): the Potency in experiment [1] is 29.8 µM (active); in experiment [3] it was 26.6 µM (active); in [4], 29.8 µM (active); in [5] it was 26.6 µM (active). Further, the Potency entry in [2], in experiment [9], in experiment [7] and in experiment [8] was “inactive” throughout.
Regarding `CCCCOC(=O)CCCCC(=O)OCCCC`, the Potency result in [1], in [2], in experiment [3], in experiment [4], in experiment [5] and in experiment [7] was “inactive” in each case. For the same molecule, the Potency entry in experiment [8] was “inactive”.
For `O=P(O)(O)Oc1ccccc1`, the Potency result in experiment [1], in experiment [2], in experiment [3], in experiment [4] and in [5] was “inactive” throughout.
Consider `CC(C)(C)S`, for which the Potency result in experiment [1], in experiment [2], in experiment [3], in experiment [4], in experiment [5] and in experiment [7] was “inactive” each time. Also, the Potency result in experiment [8] was “inactive”.
`C1CCCCC1`: the Potency entry in experiment [1], in [2], in [3], in experiment [4], in [6] and in experiment [5] was “inactive” throughout. The Potency entry in experiment [7] and in experiment [8] was “inactive” throughout.
On to `CCN(Cc1cccc(S(=O)(=O)O)c1)c1ccc(C(=C2C=CC(=[N+](CC)Cc3cccc(S(=O)(=O)O)c3)C=C2)c2ccccc2S(=O)(=O)[O-])cc1`, for which the Potency in experiment [1] was 30.7 µM (active); in experiment [2], 20.1 µM (active); in [3], 34.5 µM (active); in experiment [4], 34.5 µM (active); in experiment [6], 15.4 µM (active); in experiment [5], 27.4 µM (active). In addition, in [7], the Potency is 8.67 µM (active). In addition, the Potency entry in [8] was “inactive”.
